Data on 40 compounds can be found in PubChem BioAssay (EPA / NIEHS).

SMILES strings stand for the structures. Active and inactive are the calls of the source. The calls were made as follows: active = hit-call score of the fitted dose curve at least 0.9, where 1 is the maximum; inactive = score below 0.9.

A short description of this experiment: ATG_GATA_CIS: Attagene CIS-FACTORIAL HepG2 Assay for human GATA Binding Protein (AID 2282944). As to conditions: HepG2 GATA cis-element reporter, Attagene multiplex mRNA; actives raise or lower the signal. The procedure:
ATG_CIS is a cell-based, multiplexed-readout assay that uses HepG2, a human liver cell line, with measurements taken at 24 hours after chemical dosing in a 24-well plate.ATG_GATA_CIS is one of 52 assay component(s) measured or calculated from the ATG_CIS assay. It is designed to make measurements of mRNA induction, a form of inducible reporter, as detected with fluorescence intensity signals by Reverse transcription polymerase chain reaction (RT-PCR) and Capillary electrophoresis technology.Data from the assay component ATG_GATA_CIS was analyzed into 1 assay endpoint. This assay endpoint, ATG_GATA_CIS, was analyzed with bidirectional fitting relative to DMSO as the negative control and baseline of activity. Using a type of inducible reporter, measures of mRNA for gain or loss-of-signal activity can be used to understand the reporter gene at the transcription factor-level as they relate to the gene GATA1. Furthermore, this assay endpoint can be referred to as a primary readout, because this assay has produced multiple assay endpoints where this one serves a reporter gene function. To generalize the intended target to other relatable targets, this assay endpoint is annotated to the dna binding intended target family, where the subfamily is GATA proteins.
Human liver HepG2 cells are transiently transfected with multiple reporter transcription units (MRTUs) in 6-well plates using FuGene 6 reagent (Roche; 3 ml FuGene/1 mg DNA). The MRTU constructs are regulated by a cis-regulating element (promoter). […] A major difference between the CIS and TRANS system is that in CIS activities of endogenous TFs are measured, whereas the TRANS assay evaluates changes in activities of exogenous, chimeric NR-Gal4 proteins. […] At the end of 24 hour incubation, total RNA was isolated using TriZol reagent (Invitrogen). The isolated RNA is then reverse-transcribed using oligo(dT) primer and Mo-MLV reverse transcriptase (Invitrogen) with DNAse I (Ambion) treatment for 30 min. The one-tenth of the produced cDNA was amplified by PCR using Taq DNA polymerase (Invitrogen) and two reporter sequence-specific primers. The PCR products were fluorescently labeled by primer extension with 6-arboxyfluorescein (6-FAM) 5'-labeled reporter sequence-specific primer (2 min at 95 C, 20 s at 68 C and 10 min at 72 C) and these products were digested with 5U of HpaI (New England Biolabs) for 2h at 37 C. The fragments were purified using Qiaquick PCR columns (Qiagen), analyzed on an ABI 3130xL genetic analyzer (Applied Biosystems) with peak positions identified by using a set of X-rhodamine (ROX)-labeled MapMarker1000 molecular weight standards (BioVentures). The raw capillary electrophoresis data was processed using Attagraph software (Attagene).
With `Oc1cccc(-c2ccccc2)c1`, the compound was classed as inactive.

As for `Nc1cccnc1`, the outcome was inactive. With `BrCc1ccc(Br)cc1`, the call was inactive. On the same count and under the same terms, as for `CN(N=O)c1ccc([N+](=O)[O-])cc1`, the entry is “inactive”; as for `CC(c1ccc(O)cc1)c1ccc(O)cc1`, “inactive”. Still for that read-out and setting: as for `Nc1ncn[nH]1`, the entry is “inactive”; as for `O=C(O)COc1ccc(Cl)cc1`, “inactive”; as for `CNC(=O)N(C)c1nc2ccccc2s1`, “inactive”. In the case of `C=CCOC(F)(C(F)(F)F)C(F)(F)F`, the compound was called inactive. Take `O=C(CCl)Nc1ccccc1`: the AC50 is 161 µM (active). For `CCCCN(CCCCO)N=O`, the result was inactive.

In the case of `Cc1ccc(OP(=O)(Oc2ccc(C)cc2C)Oc2ccc(C)cc2C)c(C)c1`, the result was inactive. Same read-out and setting: with `CCC[CH2][Sn]([CH2]CCC)([CH2]CCC)[CH2]CCC` the entry was “inactive”. On the same count and under the same terms, as for `COc1nn(C(=O)NS(=O)(=O)c2ccccc2OC(F)(F)F)c(=O)n1C`, the entry is “inactive”; as for `Nc1c(Oc2ccccc2)cc(O)c2c1C(=O)c1ccccc1C2=O`, “inactive”; as for `Cc1cccc(C)c1NC(=O)CN1CCCC1=O`, “inactive”. The same measure, in the same setting: with `CCCCCCCCCCCCN(C)C` the entry was “inactive”. `BrCC(Br)c1ccccc1` (stereo not given): the outcome was inactive.

Regarding `CC(C)(COCC1CO1)COCC1CO1` (stereo not given), the compound was called inactive. As to `CCCSP(=S)(OCC)Oc1ccc(Cl)cc1Cl` (stereo not given), the outcome was inactive.

As for `CCCCOP(=O)(CCCC)OCCCC`, the compound was classed as inactive.

As to `c1ccc2sc(SNC3CCCCC3)nc2c1`, the call was inactive. On the same count and under the same terms, with `COCCl` the entry was “inactive”; with `C1CN2CCN1CC2`, “inactive”. Still for that read-out and setting: as for `O=S(=O)(F)C(F)(F)C(F)(F)C(F)(F)C(F)(F)F`, the entry is “inactive”. Still for that read-out and setting: with `C=CCN=C=S` the entry was “inactive”; with `Cc1cc(C)cc(C)c1`, “inactive”.

Take `O=S(=O)(Oc1ccc(Cl)cc1)c1ccc(Cl)cc1`: the result was inactive.

With `Clc1cccc(Cl)c1`, the compound was classed as inactive. Take `COc1ccccc1N`: the outcome was inactive. For `Cc1ccc2nc3sc(=O)sc3nc2c1`, the AC50 is 29.9 µM (active). On to `CCCCCCCCCCCCBr`, for which the outcome was inactive. On the same count and under the same terms, with `CCNc1nc(NCC)nc(SC)n1` the entry was “inactive”; with `O=C(O)C1(c2ccc3c(c2)OC[C@H](Cc2ccc(-c4ccccc4)cc2)[C@H]3O)CCCC1`, “inactive”; with `Cc1cccc(N=Nc2ccc(N(C)C)cc2)c1`, “inactive”. Same read-out and setting: as for `O=c1[nH]c2ccccc2n1C1CCN(CCCC(c2ccc(F)cc2)c2ccc(F)cc2)CC1`, the entry is “inactive”; as for `CCCCOC(=O)COC(=O)c1ccccc1C(=O)OCCCC`, “inactive”; as for `C[C@H]1C(=O)O[C@@H]2CCN3CC=C(COC(=O)[C@](C)(O)[C@]1(C)O)[C@H]23`, “inactive”. On the same count and under the same terms, with `COc1ccc([N+](=O)[O-])cc1O` the entry was “inactive”; with `CCCCCCCCBr`, “inactive”.
